Experiment [1] in a line: CCTE_Shafer_MEA_dev_correlation_coefficient_mean: CCTE's Neural Network Formation Assay for Mean Correlation Coefficient, Shafer Lab (AID 2284093).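 For AC50: well mean pairwise spike train correlation integrated as AUC over recording days 5 to 12; potency fitted for loss of correlation relative to DMSO vehicle wells.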 The procedure, abridged: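 Extracellular firing from rat cortical networks on 48-well MEAs, DMSO-referenced, negative fitting direction. Compound present from plating to DIV12; mean pairwise correlation per well integrated over DIV5–12 recordings by trapezoidal AUC.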

Experiment [2] can be described thus: BSK_BT_PBMCCytotoxicity: PBMC Cytotoxicity Assessment in the BioMAP Diversity Plus: BT Assay (AID 2284225).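 Note: PBMC viability measured by Alamar Blue dye reduction fluorescence.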 The conditions noted are these: primary human B cells with PBMC. In outline:
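PBMC (75,000/well) pretreated with compound 1 h, then activated with SEB and TSST-1 (20 ng/mL each final), incubated 90 h; Alamar Blue added 6 h, fluorescence read at 546/580 nm. Fitted relative to DMSO.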

Read-out in experiment [3]: Secreted IgG (sIgG), gene 3500
The experiment is described as follows: BSK_BT_sIgG: BioMAP Diversity Plus: BT Assay for Secreted IgG (sIgG) Biomarker Activity (AID 2284226). The conditions noted are these: primary human B cells with PBMC. The procedure, abridged: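 Read-out: ELISA for secreted IgG after 24 h of chemical exposure in a B cell plus PBMC co-culture. Values reflect upward-direction fitting against DMSO negative controls.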

Experiment [4] can be described thus: BSK_BT_Bcell_Proliferation: Viability Assessment in the BioMAP Diversity Plus: BT Assay for B cell Proliferation (AID 2284227). The conditions noted are these: primary human B cells with PBMC. The procedure, abridged: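 Using a human primary B cell–PBMC co-culture, the assay measures total protein by sulforhodamine B absorbance as a gauge of proliferation after 72 h. Analysis followed the positive fitting direction with DMSO as baseline.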

Read-out in experiment [5]: Interleukin 6 (IL6), IL6 (gene 3569)
The experiment is described as follows: BSK_BT_xIL6: BioMAP Diversity Plus: BT Assay for Interleukin 6 (IL6) Biomarker Activity (AID 2284228). The conditions noted are these: primary human B cells with PBMC. The procedure, abridged:
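Human B cell/PBMC co-culture; secreted IL-6 quantified by Luminex xMAP 24 h after chemical dosing, fitted relative to DMSO. Parallel PBMC viability by Alamar Blue after 1 h pretreatment, 20 ng/mL SEB and TSST-1, 90 h incubation.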

Read-out in experiment [6]: Interleukin 17A (IL17A), IL17A (gene 3605)
The experiment is described as follows: BSK_BT_xIL17A: BioMAP Diversity Plus: BT Assay for Interleukin 17A (IL17A) Biomarker Activity (AID 2284229). The following applies: primary human B cells with PBMC. The procedure, abridged:
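Co-culture of human B cells and PBMC, dosed for 24 h in 96-well format. Secreted IL-17A measured with Luminex xMAP; gain-direction fitting against DMSO as baseline.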

Read-out in experiment [7]: Tumor necrosis factor (Homo sapiens) (UniProt P01375)
In words: BSK_BT_xTNFa: BioMAP Diversity Plus: BT Assay for Tumor necrosis factor alpha (TNF-alpha) Biomarker Activity (AID 2284230). The following applies: primary human B cells with PBMC. The procedure, abridged:
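Endpoint derived in the positive direction versus DMSO vehicle. Cells: B cells together with PBMC, exposed 24 h before TNF-alpha in the medium was read on the Luminex xMAP platform.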

Read-out in experiment [8]: Collagen I, COL1A1 (gene 1277)
In words: BSK_MyoF_CollagenI: BioMAP Diversity Plus: MyoF Assay for Collagen I Biomarker Activity (AID 2284238). The following applies: primary human lung fibroblasts. The procedure, abridged:
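Primary human lung fibroblasts (MyoF system) treated 24 h; Collagen I quantified by ELISA and fitted in positive direction against DMSO. Parallel SRB total-protein staining assessed overt cytotoxicity.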

Read-out in experiment [9]: Collagen III, COL3A1 (gene 1281)
In words: BSK_MyoF_CollagenIII: BioMAP Diversity Plus: MyoF Assay for Collagen III Biomarker Activity (AID 2284239). The conditions noted are these: primary human lung fibroblasts. The procedure, abridged:
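Primary human lung fibroblasts (BioMAP MyoF system) exposed 24 h. Collagen III measured by ELISA; positive-direction fit relative to DMSO.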

Read-out in experiment [10]: Interleukin 17F (IL17F), IL17F (gene 112744)
In words: BSK_BT_xIL17F: BioMAP Diversity Plus: BT Assay for Interleukin 17F (IL17F) Biomarker Activity (AID 2284243). The conditions noted are these: primary human B cells with PBMC. In outline:
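Human PBMC co-cultured with B cells, compound exposure 24 h; secreted IL-17F quantified by Luminex xMAP, referenced to DMSO control. PBMC viability measured in parallel by Alamar Blue reduction.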

Read-out in experiment [11]: Actin alpha 1 (ACTA1), ACTA1 (gene 58)
In words: BSK_MyoF_ACTA1: BioMAP Diversity Plus: MyoF Assay for Actin alpha 1 (ACTA1) Biomarker Activity (AID 2284244). The conditions noted are these: primary human lung fibroblasts. In outline: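 Lung fibroblasts, human primary, 24 h compound exposure → a-SMA ELISA. Positive-direction fit vs DMSO control.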

Read-out in experiment [12]: Interleukin 2 (IL2), IL2 (gene 3558)
In words: BSK_BT_xIL2: BioMAP Diversity Plus: BT Assay for Interleukin 2 (IL2) Biomarker Activity (AID 2284245). The conditions noted are these: primary human B cells with PBMC. The procedure, abridged: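 B cell + PBMC co-culture (human primary), compound added, 24 h incubation; secreted IL-2 measured multiplexed on Luminex xMAP; gain-of-signal fit vs DMSO.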

Read-out in experiment [13]: Collagen IV, COL4A1 (gene 1282)
The experiment is described as follows: BSK_MyoF_CollagenIV: BioMAP Diversity Plus: MyoF Assay for Collagen IV Biomarker Activity (AID 2284247). The following applies: primary human lung fibroblasts. The procedure, abridged: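 Steps: dose human lung fibroblasts; culture 24 h; quantify Collagen IV by ELISA; fit increase versus DMSO control. Parallel SRB total-protein staining (0.1% SRB after 10% TCA fixation, 560 nm) tracks overt cytotoxicity.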

Read-out in experiment [14]: Monokine induced gamma interferon (MIG), CXCL9 (gene 4283)
In words: BSK_KF3CT_MIG: BioMAP Diversity Plus: KF3CT Assay for Monokine induced gamma interferon (MIG) Biomarker Activity (AID 2284248). The following applies: primary human keratinocytes with fibroblasts. In outline:
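Human keratinocyte–foreskin fibroblast co-culture; MIG measured by ELISA 24 h after chemical dosing, fitted upward versus DMSO. Cytotoxicity was assessed in parallel cultures by SRB total-protein staining read at 560 nm.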

Read-out in experiment [15]: Vascular cell adhesion molecule 1 (VCAM1), VCAM1 (gene 7412)
In words: BSK_BF4T_VCAM1: BioMAP Diversity Plus: BF4T Assay for Vascular cell adhesion molecule 1 (VCAM1) Biomarker Activity (AID 2284249). The conditions noted are these: primary human bronchial epithelial cells with fibroblasts. In outline: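 Human bronchial epithelial cell and dermal fibroblast co-culture exposed 24 h. VCAM-1 measured by ELISA; parallel SRB total-protein staining for cytotoxicity. Fitted in positive direction relative to DMSO.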

Read-out in experiment [16]: Vascular cell adhesion molecule 1 (VCAM1), VCAM1 (gene 7412)
In words: BSK_MyoF_VCAM1: BioMAP Diversity Plus: MyoF Assay for Vascular cell adhesion molecule 1 (VCAM1) Biomarker Activity (AID 2284231). The following applies: primary human lung fibroblasts. In outline: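 Primary human lung fibroblasts (BioMAP MyoF system) dosed with chemical, VCAM-1 measured by ELISA 24 hours later. Fitted in the positive direction against DMSO; parallel SRB staining assessed cytotoxicity.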

Read-out in experiment [17]: Basic fibroblast growth factor (bFGF), FGF2 (gene 2247)
The experiment is described as follows: BSK_MyoF_bFGF: BioMAP Diversity Plus: MyoF Assay for Basic fibroblast growth factor (bFGF) Biomarker Activity (AID 2284246). The following applies: primary human lung fibroblasts. In outline:
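ELISA-measured bFGF level serves as the read-out, taken 24 h after chemical dosing of human lung fibroblasts. Values represent signal gain over the DMSO negative control.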

The nature of experiment [18]: CCTE_Mundy_HCI_hNP1_Pro_ResponderAvgInten: CCTE's Proliferation Assay in human neuroprogenitor cells, Mundy Lab (AID 2284224; active = hit-call score of the fitted dose curve at least 0.9, where 1 is the maximum). In outline:
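Human neuroprogenitors (hNP1, WA09 lineage) receive test chemical after 40 to 44 hours of attachment. A four-hour BrdU pulse begins twenty hours later, followed by fixation and high content imaging; signal is referenced to DMSO controls.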

Experiment [19] in a line: CCTE_Mundy_HCI_hNP1_Casp3_7: CCTE's Caspase-Glo 3/7 Assay in human neuroprogenitor cells for Apoptosis, Mundy Lab (AID 2284240). The procedure, abridged:
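Neuroepithelial-lineage stem cells from WA09 embryonic cells were treated with chemicals after 40–44 h of culture. Twenty-four hours later, caspase-3/7 activation was detected luminescently after a 30 min room-temperature reagent step, with DMSO as baseline.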

A short description of experiment [20]: CCTE_Mundy_HCI_hNP1_CellTiter: CCTE's Cell Titer-Glo 2 Assay in human neuroprogenitor cells for Viability, Mundy Lab (AID 2284241; active = hit-call score of the fitted dose curve at least 0.9, where 1 is the maximum). The procedure, abridged: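 Measures ATP content in human neural progenitors derived from WA09 embryonic cells. Read-out at 26.5 hours after dosing, with DMSO serving as the negative control and baseline.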
For orientation: In ATP-based viability assays light output follows the ATP content of the culture.

Structures are written as SMILES. “And” between values parts separate entries of the source, which are not always exact repeats. Equal entries are not always repeated. Inconclusive results are not listed. More than one record can exist for a structure, and the calls need not agree. The source made the active and inactive calls. Rule for the calls, unless noted: active = hit-call score of the fitted dose curve at least 0.9, where 1 is the maximum; inactive = score below 0.9.

The AC50 is the concentration giving half of the maximal activity seen.

Chain of Tumor necrosis factor (Homo sapiens) (P01375 whole entry, looked up): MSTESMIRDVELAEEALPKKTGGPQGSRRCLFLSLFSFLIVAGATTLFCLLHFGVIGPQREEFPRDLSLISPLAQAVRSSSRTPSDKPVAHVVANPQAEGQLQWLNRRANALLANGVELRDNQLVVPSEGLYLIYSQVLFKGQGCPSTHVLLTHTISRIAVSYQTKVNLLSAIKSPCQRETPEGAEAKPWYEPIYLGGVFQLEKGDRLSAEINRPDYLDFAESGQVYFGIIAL

With `OC(O)C(F)(F)C(F)(F)F`, the result in experiment [1], in experiment [2], in experiment [3], in [4], in experiment [5] and in experiment [6] was inactive. For the same compound, the result in experiment [7], in experiment [8], in [9], in experiment [10], in experiment [11] and in [12] was inactive. Also, the outcome in [13], in [14] and in experiment [15] was inactive.
As for `OCC(F)(F)C(F)(F)C(F)(F)C(F)(F)C(F)(F)C(F)(F)CO`, the call in experiment [1], in [2], in experiment [3], in experiment [4], in [5] and in experiment [6] was inactive. The outcome in experiment [7], in experiment [16], in experiment [8], in [9], in experiment [10] and in experiment [11] was inactive. Besides, the outcome in [12], in experiment [17], in experiment [13], in [14] and in experiment [15] was inactive.
On to `CCN(CCO)S(=O)(=O)C(F)(F)C(F)(F)C(F)(F)C(F)(F)C(F)(F)C(F)(F)C(F)(F)C(F)(F)F`, for which the result in [1], in experiment [18], in [2], in experiment [19], in experiment [20] and in experiment [11] was inactive. In addition, the outcome in [13] and in experiment [15] was inactive. Also, the AC50 is 16.6 µM (active) in [3]; 46.4 µM (active) and 30 µM (active) in [4]; 41.8 µM (active) and 46.8 µM (active) in experiment [5]; 20.2 µM (active) and 21.2 µM (active) in [6]; 21.7 µM (active) and 30 µM (active) in [7]; 12.6 µM (active) and 13 µM (active) in experiment [16]. Further, the half-maximal activity concentration (AC50) in [8] is 19.9 µM (active) and 20.3 µM (active); in [9], 18.9 µM (active) and 23.2 µM (active); in experiment [10] it was 13 µM (active) and 12.6 µM (active); in [11], 19.5 µM (active); in experiment [12], 26.7 µM (active) and 25.7 µM (active); in [14], 22.7 µM (active) and 31.6 µM (active).
For `CNS(=O)(=O)C(F)(F)C(F)(F)C(F)(F)C(F)(F)C(F)(F)C(F)(F)C(F)(F)C(F)(F)F`, the result in experiment [1], in experiment [2], in [3], in experiment [4], in experiment [5] and in [6] was inactive. In addition, the result in experiment [7], in experiment [8], in [9], in experiment [11], in [12] and in experiment [14] was inactive. In addition, the result in experiment [15] was inactive. Further, the AC50 was 27.6 µM (active) in [3]; 44.9 µM (active) in experiment [7]; 16.4 µM (active) and 7.34 µM (active) in experiment [10]; 2.71 µM (active) and 3.58 µM (active) in experiment [13].
As for `OCC(F)(F)C(F)(F)C(F)(F)C(F)(F)C(F)(F)C(F)(F)C(F)(F)C(F)(F)CO`, the AC50 in experiment [1] was 24.1 µM (active); in [2] it was 46.1 µM (active) and 47.5 µM (active); in [3] it was 49.8 µM (active) and 47.1 µM (active); in [4], 46.8 µM (active) and 47.9 µM (active); in [5] it was 48.7 µM (active); in experiment [7], 45.6 µM (active) and 54 µM (active). For the same compound, the concentration at half-maximal activity (AC50) in experiment [16] was 47.9 µM (active) and 45.4 µM (active); in experiment [8], 40.4 µM (active); in experiment [9], 37.1 µM (active) and 45.7 µM (active); in experiment [10], 53.8 µM (active) and 38.5 µM (active); in experiment [11], 44.9 µM (active) and 42.5 µM (active); in experiment [12] it was 54.7 µM (active) and 46.9 µM (active). Moreover, the AC50 in [13] is 49.1 µM (active); in [14], 49.2 µM (active) and 48.4 µM (active); in experiment [15], 12 µM (active). Moreover, the outcome in experiment [8], in experiment [13] and in [15] was inactive.

The values above are taken from PubChem BioAssay (EPA / NIEHS).
